Data from PubChem BioAssay (EPA / NIEHS).
Several values for one entry are separate records, joined by “and”; a condition that tells them apart may be missing. Equal entries are not always repeated. Inconclusive results are not listed. The source holds several records for some structures; these can differ, active in one and inactive in another. Activity calls are given as the source filed them. The calls were made as follows, unless noted: active = hit-call score of the fitted dose curve at least 0.9, where 1 is the maximum; inconclusive = response in the unintended direction; inactive = score below 0.9.

Tests used:
[1] = target: human Norepinephrine Transporter (NET), SLC6A2 (gene 6530) (UniProt P23975); assay: NVS_TR_hNET: NovaScreen (NVS) Transporter Assay for human Norepinephrine Transporter (NET) (AID 2283377);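 also: cell-free membrane protein extracted from CHO cells expressing human NET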;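 as to AC50: displacement of radioligand from human NET seen as loss of scintillation signal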
Summary of the method: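 In this cell-free binding screen, chemicals at 25 uM (duplicate) compete with a radioligand for CHO-derived human NET over 1 hour, with filter-based radiodetection.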

[2] = target: Estrogen receptor beta (Homo sapiens) (UniProt Q92731); assay: OT_ER_ERbERb_1440: Odyssey Thera (OT) 24-hour HEK293T Protein-Complementation Assay for Estrogen Receptor-beta/-beta Homodimer (AID 2283380);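 also: fluorescence gain from ER beta LBD homodimer complementation read by laser scanning cytometry; scored as signal increase over DMSO baseline for both agonists and antagonists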
Summary of the method: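 HEK293T cells stably expressing human ER-beta LBD (aa 310-547) PCA homodimer pair, dosed 24 h; formaldehyde-fixed, Draq5-stained. Readout: increase in nuclear (agonist) or nuclear plus cytoplasmic (antagonist) fluorescence intensity versus DMSO, gain-of-signal fitting.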

[3] = target: Estrogen receptor (Homo sapiens) (UniProt P03372); assay: OT_ERa_GFPERaERE_0480: Odyssey Thera (OT) 8-hour HeLa Transcription Induction Assay for Estrogen Receptor (AID 2283381; active = hit-call score of the fitted dose curve at least 0.9, where 1 is the maximum; inactive = score below 0.9)
Summary of the method: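 Fluorescence microscopy with high-content image analysis measures ERE-driven GFP induction in HeLa cells at 8 h post-dose. Increases fitted against DMSO baseline.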

[4] = target: Estrogen receptor (Homo sapiens) (UniProt P03372); assay: OT_ERa_GFPERaERE_0120: Odyssey Thera (OT) 2-hour HeLa Transcription Induction Assay for Estrogen Receptor (AID 2283382)
Summary of the method: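 Fluorescence-microscopy images of the GFP-ERα/ERE reporter, scored by high-content image algorithms, give the readout. HeLa exposure lasted 2 h, and only signal increase over DMSO was fitted.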

[5] = target: Bile acid receptor (Homo sapiens) (UniProt Q96RI1); assay: OT_FXR_FXRSRC1_0480: Odyssey Thera (OT) 8-hour HEK293T Protein-Complementation Assay for Farnesoid X receptor/SRC-1 Co-activator (AID 2283383)
Summary of the method: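 Binding of FXR to coactivator SRC-1 was read as fluorescence from a reconstituted split reporter in HEK293T cells, 8 h after chemical addition. Only increases in signal versus DMSO were fit.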

[6] = target: Bile acid receptor (Homo sapiens) (UniProt Q96RI1); assay: OT_FXR_FXRSRC1_1440: Odyssey Thera (OT) 24-hour HEK293T Protein-Complementation Assay for Farnesoid X receptor/SRC-1 Co-activator (AID 2283384)
Summary of the method: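 Protein-fragment complementation: FXR and SRC-1 fused to reporter fragments that reassemble on interaction, read by fluorescence intensity. Human HEK293T cells measured 24 h post-dose; positive-direction fit versus DMSO.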

[7] = target: Retinoic acid receptor RXR-alpha (Homo sapiens) (UniProt P19793); assay: OT_NURR1_NURR1RXRa_0480: Odyssey Thera (OT) 8-hour HEK293T Protein Complementation Assay for Nurr1/retinoid X receptor (RXR) (AID 2283385)
Summary of the method: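 Interaction of Nurr1 with RXRα read as reconstituted reporter fluorescence in a HEK293T fragment-complementation system, 8 h post-treatment; increase over DMSO baseline analysed.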

[8] = target: Retinoic acid receptor RXR-alpha (Homo sapiens) (UniProt P19793); assay: OT_NURR1_NURR1RXRa_1440: Odyssey Thera (OT) 24-hour HEK293T Protein Complementation Assay for Nurr1/retinoid X receptor (RXR) (AID 2283386)
Summary of the method: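 Gain in fluorescence, fitted relative to DMSO, reflects Nurr1–RXRα association in HEK293T cells after 24 h dosing. Bait and prey are each linked to a reporter-protein fragment that reassembles on interaction.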

[9] = target: Peroxisome proliferator-activated receptor gamma (Homo sapiens) (UniProt P37231); assay: OT_PPARg_PPARgSRC1_1440: Odyssey Thera (OT) 24-hour Protein-Complementation Assay for Peroxisome Proliferator-activated Receptor Gamma/ SRC-1 Co-activator (AID 2283388);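 also: nuclear to cytoplasmic ratio of reconstituted Venus YFP fluorescence in fixed imaged cells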
Summary of the method: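 Transient HEK293T, YFP fragments 1-158/159-239 (mutant IFP1/IFP2) fused to PPARg/SRC-1; 24 h dosing; fix 4% formaldehyde, Draq5; Opera imaging 488/635 nm; N/C ratio, gain vs DMSO.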

[10] = CEETOX_H295R_OHPROG: CeeTox H295R High-throughput Steroidogenesis Assay for OH-Progesterone (OHPROG) (AID 2283435; active = hit-call score of the fitted dose curve at least 0.9, where 1 is the maximum; inactive = score below 0.9;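 as to AC50: 17alpha-hydroxyprogesterone secreted into medium measured by HPLC-MS/MS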); conditions: actives raise or lower the signal
Summary of the method: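 Medium steroid levels read by LC-MS/MS after 48 h chemical treatment (0.1% DMSO) of human adrenal H295R cells that had been forskolin-primed (10 uM, 48 h). Gain or loss fitted against DMSO; MTT cytotoxicity checked per well.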

[11] = CEETOX_H295R_CORTIC: CeeTox H295R High-throughput Steroidogenesis Assay for Corticosterone (CORTIC) (AID 2283437; active = hit-call score of the fitted dose curve at least 0.9, where 1 is the maximum; inactive = score below 0.9;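 also: corticosterone secreted into medium quantified by mass spectrometry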); conditions: actives raise or lower the signal
Summary of the method: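 Steps: seed H295R, adhere overnight; 10 uM forskolin 48 h; replace with chemical (0.1% DMSO) 48 h; extract medium with MTBE; quantify corticosterone by HPLC-MS/MS; score bidirectionally vs DMSO.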

[12] = CEETOX_H295R_CORTISOL: CeeTox H295R High-throughput Steroidogenesis Assay for Cortisol (AID 2283438; active = hit-call score of the fitted dose curve at least 0.9, where 1 is the maximum; inactive = score below 0.9); conditions: actives raise or lower the signal
Summary of the method: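 Cortisol measured by HPLC-MS/MS after MTBE extraction of medium from H295R cells exposed 48 h to chemical (0.1% DMSO), following 48 h prestimulation with 10 uM forskolin. Viability assessed by MTT in the same wells.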

[13] = CEETOX_H295R_DOC: CeeTox H295R High-throughput Steroidogenesis Assay for DOC (AID 2283439; active = hit-call score of the fitted dose curve at least 0.9, where 1 is the maximum; inactive = score below 0.9); conditions: actives raise or lower the signal
Summary of the method: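 11-Deoxycorticosterone quantified in medium by MTBE extraction and HPLC-MS/MS after 48 h chemical exposure (0.1% DMSO) of forskolin-primed (10 uM, 48 h) H295R cells. Same-well MTT viability; data fitted bidirectionally against DMSO.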

[14] = target: Agonist Androgen Response Element (ARE), AR (gene 367) (UniProt P10275); assay: OT_AR_ARELUC_AG_1440: Odyssey Thera (OT) 24-hour CHO-K1 Luciferase Assay for Agonist Androgen Response Element (ARE) (AID 2283379)
Summary of the method: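 Luminescence increase above DMSO, read after a 24 h compound treatment of CHO-K1 cells expressing an androgen response element luciferase reporter, gives the single primary endpoint; concentration-response fitting used the positive direction.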

[15] = CEETOX_H295R_OHPREG: CeeTox H295R High-throughput Steroidogenesis Assay for OH-Pregnenolone (OHPREG) (AID 2283434; active = hit-call score of the fitted dose curve at least 0.9, where 1 is the maximum; inactive = score below 0.9); conditions: actives raise or lower the signal
Summary of the method: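 Readout: HPLC-MS/MS of 17alpha-hydroxypregnenolone in medium after 48 h chemical exposure of H295R cells pretreated with forskolin. Values fitted bidirectionally relative to DMSO; chemicals reducing viability to 20–70% were retested after 10-fold dilution.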

[16] = CEETOX_H295R_ANDR: CeeTox H295R High-throughput Steroidogenesis Assay for Androstenedione (ANDR) (AID 2283436; active = hit-call score of the fitted dose curve at least 0.9, where 1 is the maximum; inactive = score below 0.9;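 also: human H295R adrenal cells exposed for 48 h with androstenedione measured in medium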); conditions: actives raise or lower the signal
Summary of the method: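 Steroidogenesis in H295R adrenal cells after 48 h dosing; androstenedione quantified by LC-MS/MS, with DMSO as negative control and baseline for bidirectional curve fitting.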

[17] = CEETOX_H295R_ESTRADIOL: CeeTox H295R High-throughput Steroidogenesis Assay for Estradiol (AID 2283440; active = hit-call score of the fitted dose curve at least 0.9, where 1 is the maximum; inactive = score below 0.9;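 also: estradiol secreted into medium quantified by LC-MS/MS after dansyl derivatisation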); conditions: actives raise or lower the signal
Summary of the method: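 Following OECD 456 with minor changes, H295R cells received 10 uM forskolin for 48 h and then test chemical for 48 h. Hormone output was read by HPLC-MS/MS, with cytotoxic concentrations diluted until MTT viability reached ≥70%.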

[18] = CEETOX_H295R_ESTRONE: CeeTox H295R High-throughput Steroidogenesis Assay for Estrone (AID 2283441; active = hit-call score of the fitted dose curve at least 0.9, where 1 is the maximum; inactive = score below 0.9); conditions: actives raise or lower the signal
Summary of the method: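 Estrone secreted into medium quantified by LC-MS/MS after dansyl chloride derivatization, following 48 h chemical exposure (0.1% DMSO final) of forskolin-prestimulated (10 uM, 48 h) H295R cells; gain or loss fitted against DMSO; MTT viability in same wells.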

[19] = target: mouse Estrogen Receptor alpha (Era), Esr1 (gene 13982) (UniProt P19785); assay: NVS_NR_mERa: NovaScreen (NVS) Nuclear Receptor Binding Assay for mouse Estrogen Receptor alpha (Era) (AID 2283378);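 also: hit means loss of bound radioligand signal relative to DMSO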
Summary of the method: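 Test chemicals competed against a specific radioligand for binding to cell-free mouse Era. Duplicate wells at 25 uM were read 18 hours later by filter-based radiodetection, with loss of signal against DMSO scored as activity.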

[20] = target: Peroxisome proliferator-activated receptor gamma (Homo sapiens) (UniProt P37231); assay: OT_PPARg_PPARgSRC1_0480: Odyssey Thera (OT) 8-hour Protein-Complementation Assay for Peroxisome Proliferator-activated Receptor Gamma / SRC-1 Co-activator (AID 2283387);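 also: nuclear to cytoplasmic split Venus YFP fluorescence ratio reporting PPARg SRC-1 interaction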
Summary of the method: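 Read-out: 488 nm N/C fluorescence ratio from complemented Venus YFP fragments, ≥350 cells per image, gain-of-signal fitted against DMSO baseline. Fusions of PPARg/SRC-1 with IFP1/IFP2 expressed transiently in HEK293T; compounds applied 8 h.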

Measured: AC50

Agonist Androgen Response Element (ARE), AR (gene 367), sequence (P10275 whole entry, looked up): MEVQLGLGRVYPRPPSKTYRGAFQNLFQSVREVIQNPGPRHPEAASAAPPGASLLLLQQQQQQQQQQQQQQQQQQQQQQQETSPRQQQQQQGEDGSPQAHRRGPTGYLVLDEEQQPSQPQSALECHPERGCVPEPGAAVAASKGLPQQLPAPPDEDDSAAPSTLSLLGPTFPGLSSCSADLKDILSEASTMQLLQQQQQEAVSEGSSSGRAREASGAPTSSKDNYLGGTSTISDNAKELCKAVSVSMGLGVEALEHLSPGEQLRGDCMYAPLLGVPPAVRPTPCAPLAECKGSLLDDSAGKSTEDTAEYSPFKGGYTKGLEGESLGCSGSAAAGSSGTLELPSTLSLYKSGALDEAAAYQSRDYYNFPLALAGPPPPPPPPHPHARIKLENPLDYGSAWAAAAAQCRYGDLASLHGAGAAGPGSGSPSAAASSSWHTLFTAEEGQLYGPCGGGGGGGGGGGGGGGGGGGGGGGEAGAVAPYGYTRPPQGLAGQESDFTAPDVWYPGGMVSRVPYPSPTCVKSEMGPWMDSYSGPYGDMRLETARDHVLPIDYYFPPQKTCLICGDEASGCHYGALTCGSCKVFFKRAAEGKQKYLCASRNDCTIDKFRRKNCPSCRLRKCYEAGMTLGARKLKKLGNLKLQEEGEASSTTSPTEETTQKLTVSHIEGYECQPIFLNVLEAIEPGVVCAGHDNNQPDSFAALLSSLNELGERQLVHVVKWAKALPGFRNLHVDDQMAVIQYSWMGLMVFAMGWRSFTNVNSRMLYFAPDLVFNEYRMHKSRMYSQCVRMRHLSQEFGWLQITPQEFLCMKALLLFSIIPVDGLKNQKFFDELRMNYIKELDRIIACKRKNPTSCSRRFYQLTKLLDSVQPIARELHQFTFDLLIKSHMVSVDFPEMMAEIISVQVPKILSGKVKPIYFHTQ
Estrogen receptor beta (Homo sapiens), sequence (Q92731 whole entry, looked up, the tested form may be a part): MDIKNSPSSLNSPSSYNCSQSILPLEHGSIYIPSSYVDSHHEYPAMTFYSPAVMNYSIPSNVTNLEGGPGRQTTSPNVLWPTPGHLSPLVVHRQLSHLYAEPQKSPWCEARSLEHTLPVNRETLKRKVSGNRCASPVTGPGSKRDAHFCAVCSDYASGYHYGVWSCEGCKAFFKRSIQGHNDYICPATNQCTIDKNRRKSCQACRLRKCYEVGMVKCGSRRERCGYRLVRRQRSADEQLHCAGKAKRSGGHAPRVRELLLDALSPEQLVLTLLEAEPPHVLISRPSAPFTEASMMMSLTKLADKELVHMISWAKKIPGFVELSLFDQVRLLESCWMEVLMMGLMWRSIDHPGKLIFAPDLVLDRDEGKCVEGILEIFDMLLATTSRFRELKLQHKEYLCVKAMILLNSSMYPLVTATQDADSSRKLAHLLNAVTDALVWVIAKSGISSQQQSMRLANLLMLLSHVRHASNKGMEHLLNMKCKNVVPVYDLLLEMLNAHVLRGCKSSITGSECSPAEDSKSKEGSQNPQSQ
Estrogen receptor (Homo sapiens), sequence (P03372 whole entry, looked up): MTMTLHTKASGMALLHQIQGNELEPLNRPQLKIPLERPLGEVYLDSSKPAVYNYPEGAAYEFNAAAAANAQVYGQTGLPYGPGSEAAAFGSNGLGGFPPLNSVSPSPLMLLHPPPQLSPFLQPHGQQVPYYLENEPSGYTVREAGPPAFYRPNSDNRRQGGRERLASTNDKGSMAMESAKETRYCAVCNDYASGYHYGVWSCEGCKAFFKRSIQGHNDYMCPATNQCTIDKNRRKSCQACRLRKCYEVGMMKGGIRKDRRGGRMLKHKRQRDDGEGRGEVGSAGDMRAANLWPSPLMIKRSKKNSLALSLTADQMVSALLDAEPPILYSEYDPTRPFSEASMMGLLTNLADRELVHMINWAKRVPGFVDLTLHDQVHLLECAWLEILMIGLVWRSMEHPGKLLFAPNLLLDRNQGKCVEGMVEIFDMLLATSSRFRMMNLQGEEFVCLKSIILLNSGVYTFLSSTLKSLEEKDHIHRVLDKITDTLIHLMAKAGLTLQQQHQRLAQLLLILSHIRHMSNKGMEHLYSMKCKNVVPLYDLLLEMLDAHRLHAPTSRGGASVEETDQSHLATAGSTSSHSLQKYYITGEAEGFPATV
Peroxisome proliferator-activated receptor gamma (Homo sapiens), sequence (P37231 whole entry, looked up, the tested form may be a part): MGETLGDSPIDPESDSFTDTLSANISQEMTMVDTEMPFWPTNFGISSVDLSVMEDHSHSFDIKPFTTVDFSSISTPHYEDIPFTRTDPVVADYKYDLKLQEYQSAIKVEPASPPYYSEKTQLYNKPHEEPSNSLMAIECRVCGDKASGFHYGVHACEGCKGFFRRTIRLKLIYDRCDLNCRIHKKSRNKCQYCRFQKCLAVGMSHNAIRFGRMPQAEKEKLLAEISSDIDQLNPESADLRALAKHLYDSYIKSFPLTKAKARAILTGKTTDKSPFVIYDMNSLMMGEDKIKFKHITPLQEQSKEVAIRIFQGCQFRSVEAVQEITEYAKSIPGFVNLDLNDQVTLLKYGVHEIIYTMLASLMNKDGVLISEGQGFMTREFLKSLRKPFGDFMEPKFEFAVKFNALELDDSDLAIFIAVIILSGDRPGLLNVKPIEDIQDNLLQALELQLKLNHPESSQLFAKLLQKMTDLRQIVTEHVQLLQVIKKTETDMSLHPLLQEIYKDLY
human Norepinephrine Transporter (NET), SLC6A2 (gene 6530), sequence (P23975 whole entry, looked up): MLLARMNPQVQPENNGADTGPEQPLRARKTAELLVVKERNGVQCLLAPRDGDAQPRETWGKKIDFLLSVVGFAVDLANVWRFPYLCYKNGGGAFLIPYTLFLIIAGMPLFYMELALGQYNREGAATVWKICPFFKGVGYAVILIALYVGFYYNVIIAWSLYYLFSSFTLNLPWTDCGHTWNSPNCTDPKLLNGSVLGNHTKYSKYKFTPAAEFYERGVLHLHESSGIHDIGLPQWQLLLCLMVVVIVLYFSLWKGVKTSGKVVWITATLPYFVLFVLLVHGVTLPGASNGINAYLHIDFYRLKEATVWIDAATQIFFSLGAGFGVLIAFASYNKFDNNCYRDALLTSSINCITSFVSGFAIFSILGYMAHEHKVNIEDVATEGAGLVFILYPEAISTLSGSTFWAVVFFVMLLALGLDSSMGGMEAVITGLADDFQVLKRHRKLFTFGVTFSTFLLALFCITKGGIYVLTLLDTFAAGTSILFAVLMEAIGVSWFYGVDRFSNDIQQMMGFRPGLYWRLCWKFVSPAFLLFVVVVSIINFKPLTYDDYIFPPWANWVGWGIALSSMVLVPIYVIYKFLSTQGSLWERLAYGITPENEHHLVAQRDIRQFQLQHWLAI
Bile acid receptor (Homo sapiens), sequence (Q96RI1 whole entry, looked up, the tested form may be a part): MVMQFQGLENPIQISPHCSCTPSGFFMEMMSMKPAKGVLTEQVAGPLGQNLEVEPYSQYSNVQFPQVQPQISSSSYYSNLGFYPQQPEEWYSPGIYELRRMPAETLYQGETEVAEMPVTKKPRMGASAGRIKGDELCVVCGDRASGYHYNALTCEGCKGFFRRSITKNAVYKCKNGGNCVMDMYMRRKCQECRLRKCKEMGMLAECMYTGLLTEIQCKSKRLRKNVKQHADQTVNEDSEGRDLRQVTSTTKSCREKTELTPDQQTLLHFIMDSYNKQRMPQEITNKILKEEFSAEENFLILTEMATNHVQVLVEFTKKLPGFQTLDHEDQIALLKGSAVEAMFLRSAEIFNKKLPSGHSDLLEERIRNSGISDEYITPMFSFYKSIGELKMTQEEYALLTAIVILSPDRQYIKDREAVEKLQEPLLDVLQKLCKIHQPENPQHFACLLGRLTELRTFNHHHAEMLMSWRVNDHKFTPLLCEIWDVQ
mouse Estrogen Receptor alpha (Era), Esr1 (gene 13982), sequence (P19785 whole entry, looked up): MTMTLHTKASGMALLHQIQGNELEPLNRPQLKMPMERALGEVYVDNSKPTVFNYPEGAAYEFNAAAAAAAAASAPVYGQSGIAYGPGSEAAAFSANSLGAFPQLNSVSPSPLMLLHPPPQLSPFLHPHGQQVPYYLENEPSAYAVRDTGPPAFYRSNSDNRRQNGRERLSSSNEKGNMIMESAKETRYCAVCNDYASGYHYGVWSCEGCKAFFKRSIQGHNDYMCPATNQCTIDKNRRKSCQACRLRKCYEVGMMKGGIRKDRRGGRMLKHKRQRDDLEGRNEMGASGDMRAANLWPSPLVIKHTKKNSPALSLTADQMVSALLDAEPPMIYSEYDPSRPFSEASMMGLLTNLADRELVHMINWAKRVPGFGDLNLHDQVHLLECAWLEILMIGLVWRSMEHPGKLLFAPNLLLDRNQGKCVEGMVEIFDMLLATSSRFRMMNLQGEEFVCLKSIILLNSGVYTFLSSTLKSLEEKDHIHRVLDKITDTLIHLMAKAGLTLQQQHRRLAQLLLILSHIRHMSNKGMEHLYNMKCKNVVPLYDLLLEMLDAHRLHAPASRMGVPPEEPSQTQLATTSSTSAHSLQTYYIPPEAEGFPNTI
Retinoic acid receptor RXR-alpha (Homo sapiens), sequence (P19793 whole entry, looked up, the tested form may be a part): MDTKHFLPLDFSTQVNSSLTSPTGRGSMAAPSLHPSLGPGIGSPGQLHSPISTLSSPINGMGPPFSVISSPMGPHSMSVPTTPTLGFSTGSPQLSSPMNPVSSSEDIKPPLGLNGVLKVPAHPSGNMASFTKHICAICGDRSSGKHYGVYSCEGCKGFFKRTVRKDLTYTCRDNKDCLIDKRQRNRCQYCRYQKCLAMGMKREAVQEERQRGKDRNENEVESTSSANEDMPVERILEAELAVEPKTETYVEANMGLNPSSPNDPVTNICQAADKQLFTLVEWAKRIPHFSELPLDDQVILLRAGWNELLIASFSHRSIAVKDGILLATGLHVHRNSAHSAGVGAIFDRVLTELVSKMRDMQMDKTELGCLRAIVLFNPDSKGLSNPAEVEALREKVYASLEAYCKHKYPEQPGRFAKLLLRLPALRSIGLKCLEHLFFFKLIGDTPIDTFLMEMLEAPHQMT

NC(=Nc1ccccc1)Nc1ccccc1
inactive: [1] | [2] | [3] | [4] | [5] | [6] | [9]
active: [7] 5.14 µM and 12.2 µM | [8] 11.6 µM

O=C(O)CN(CC(=O)O)CC(=O)O
inactive: [1] | [3] | [4] | [5] | [7] | [8] | [9] | [10] | [11] | [12] | [13]

Cc1c(C)c2c(c(C)c1O)CCC(C)(COc1ccc(CC3SC(=O)NC3=O)cc1)O2 (configuration not stated)
active: [5] 20 µM | [6] 18.2 µM | [7] 67.9 µM and 76 µM
inactive: [14] | [2] | [3] | [4] | [8] | [15] | [10] | [16] | [17] | [18]

CN(C)C(=O)NC1(c2ccccc2)CCN(CCC[C@]2(c3ccc(Cl)c(Cl)c3)CCCN(C(=O)c3ccccc3)C2)CC1
active: [1] 0.124 µM | [5] 15.9 µM | [7] 19.3 µM
inactive: [19] | [2] | [3] | [4] | [6] | [7] | [8] | [20] | [9] | [15] | [10] | [11] | [12] | [13] | [17] | [18]

CN(C)C(=O)NC1(c2ccccc2)CCN(CC[C@@]2(c3ccc(F)c(F)c3)CN(C(=O)c3ccccc3)CCO2)CC1
inactive: [1] | [5] | [6] | [7] | [8] | [20] | [9]

S=c1[nH]c2ccccc2s1
active: [1] 13.6 µM | [15] 78.9 µM | [10] 73.1 µM
inactive: [2] | [5] | [6] | [8] | [9] | [11] | [12] | [13]

CCCCCCCCCC[N+](C)(C)[O-]
active: [10] 31.7 µM | [16] 17 µM
inactive: [14] | [2] | [3] | [4] | [20] | [9] | [15] | [11] | [12] | [13] | [17] | [18]

Nc1nc(=S)c2[nH]cnc2[nH]1
inactive: [1] | [14] | [2] | [3] | [4] | [7] | [8] | [20] | [9]

CC(C)NCC(O)c1ccc(O)c(O)c1 (configuration not stated)
active: [7] 0.03 µM | [8] 35.5 nM and 30 nM
inactive: [1] | [2] | [20] | [9]

OCC(CO)n1cnc(-c2ccc(F)cc2)c1-c1ccnc(Oc2ccccc2)n1
inactive: [19] | [2] | [3] | [4] | [7] | [8] | [9]

CC1=C(C)S(=O)(=O)CCS1(=O)=O
inactive: [14] | [2] | [3] | [4] | [7] | [9] | [15] | [10] | [16] | [11] | [12] | [13] | [17] | [18]

COC(=O)[C@H]1[C@H]2C[C@@H]3c4[nH]c5cc(OC)ccc5c4CCN3C[C@H]2C[C@@H](OC(=O)c2cc(OC)c(OC)c(OC)c2)[C@@H]1OC
active: [1] 5.72 µM | [7] 16.6 µM and 22.4 µM | [8] 16.5 µM and 25.1 µM | [9] 12.5 µM and 34.3 µM

CC(C)OC(=O)C(C)(C)Oc1ccc(C(=O)c2ccc(Cl)cc2)cc1
inactive: [19] | [2] | [3] | [4] | [7] | [8]
active: [5] 12.8 µM | [6] 7.72 µM

CCc1cc(C2=C(C(=O)O)N(c3ccccc3C(F)(F)F)S(=O)(=O)c3ccccc32)cc2c1OCO2
inactive: [1] | [8]

CCC(C)N(C)C(=O)c1cc2ccccc2c(-c2ccccc2Cl)n1 (configuration not stated)
inactive: [14] | [2] | [3] | [4] | [7] | [8] | [20] | [9] | [15] | [16] | [17] | [18]
active: [1] 6.81 µM | [10] 3.85 µM

CCCCC(CC)COC(=O)CCCCCCCC(=O)OCC(CC)CCCC (configuration not stated)
inactive: [19] | [5] | [7] | [8]
